Common to all, as to details: mRNA level, 48 h; actives raise or lower the signal
Read-out in one test: BCL2L11 (gene 10018)
Put plainly: LTEA_HepaRG_BCL2L11: Life Technologies and Expression Analysis (LTEA) Assay for Bcl-2 (BCL2L11) gene using HepaRG (AID 2283473). The method, boiled down: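 HepaRG, 48 h exposure, 8-pt half-log series from 100 uM in 0.5% DMSO, duplicates; qRT-PCR (Fluidigm TaqMan) for BCL2L11, housekeeping-normalized; bidirectional curve fit relative to DMSO baseline.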

Read-out in test [1]: Apolipoprotein A-V (APOA5) gene, APOA5 (gene 116519)
Put plainly: LTEA_HepaRG_APOA5: Life Technologies and Expression Analysis (LTEA) Assay for Apolipoprotein A-V (APOA5) gene using HepaRG (AID 2283474). In a few lines:
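HepaRG, 48 h chemical exposure in serum-free induction medium, 8-pt half-log series (top 100 uM), 0.5% DMSO vehicle, duplicates. Readout: APOA5 mRNA by qRT-PCR, housekeeping-normalized; bidirectional fit vs DMSO baseline.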

Read-out in test [2]: Apoptosis regulator Bcl-2 (Homo sapiens) (UniProt P10415)
Put plainly: LTEA_HepaRG_BCL2: Life Technologies and Expression Analysis (LTEA) Assay for Bcl-2 gene using HepaRG (AID 2283475). The method, boiled down:
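qRT-PCR of BCL2 transcript, normalized to three housekeeping genes (ACTB, GAPDH, POLR2A), after 48 h chemical exposure of HepaRG cells; concentrations top 100 uM with half-log dilutions, 0.5% DMSO vehicle, duplicates; changes up or down fitted relative to vehicle.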

Read-out in test [3]: Bcl-2 (BID) gene, BID (gene 637)
Put plainly: LTEA_HepaRG_BID: Life Technologies and Expression Analysis (LTEA) Assay for Bcl-2 (BID) gene using HepaRG (AID 2283476). The method, boiled down: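 Duplicate 48 h treatments of HepaRG cells in serum-free induction medium spanned 100 uM downward in half-log steps, 0.5% DMSO. Transcript change quantified by qRT-PCR against three housekeeping genes, fitted up or down versus DMSO.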

Read-out in another test: Caspase-3 (Homo sapiens) (UniProt P42574)
Put plainly: LTEA_HepaRG_CASP3: Life Technologies and Expression Analysis (LTEA) Assay for cysteine-aspartic acid protease (CASP3) using HepaRG (AID 2283477). In a few lines:
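HepaRG, 48 h exposure, 8 conc. (top 100 uM, half-log steps, duplicate), 0.5% DMSO vehicle; qRT-PCR of CASP3 transcript, housekeeping-normalised (ACTB/GAPDH/POLR2A); bidirectional curve fit vs DMSO baseline.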

Read-out in test [4]: Cytochrome P450 (CYP24A1), CYP24A1 (gene 1591)
Put plainly: LTEA_HepaRG_CYP24A1: Life Technologies and Expression Analysis (LTEA) Assay for Cytochrome P450 (CYP24A1) using HepaRG (AID 2283478). The method, boiled down:
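qRT-PCR read-out: CYP24A1 transcript levels normalized to three housekeeping genes, bidirectional curve fits against 0.5% DMSO baseline. Human HepaRG cells treated 48 h with chemicals at eight concentrations from 100 uM in half-log steps.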

Read-out in test [5]: Cytochrome P450 (CYP1A2), CYP1A2 (gene 1544)
Put plainly: LTEA_HepaRG_CYP1A2: Life Technologies and Expression Analysis (LTEA) Assay for Cytochrome P450 (CYP1A2) using HepaRG (AID 2283479). In a few lines:
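HepaRG, 48 h exposure, top 100 uM, half-log 8-pt, 0.5% DMSO vehicle, duplicates. Readout: TaqMan qRT-PCR of CYP1A2 mRNA, housekeeping-normalized (ACTB/GAPDH/POLR2A). Gain/loss fit relative to DMSO baseline.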

Read-out in test [6]: cysteine-aspartic acid protease (CASP8), CASP8 (gene 841)
The test is described as follows: LTEA_HepaRG_CASP8: Life Technologies and Expression Analysis (LTEA) Assay for cysteine-aspartic acid protease (CASP8) using HepaRG (AID 2283480). The method, boiled down:
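Concentration-response in duplicate up to 100 uM (half-log steps, 0.5% DMSO) on differentiated HepaRG cultures for 48 h. Expression change of CASP8 mRNA is determined by TaqMan qRT-PCR with housekeeping-gene normalization.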

Read-out in test [7]: Cytochrome P450 (CYP2B6), CYP2B6 (gene 1555)
The test is described as follows: LTEA_HepaRG_CYP2B6: Life Technologies and Expression Analysis (LTEA) Assay for Cytochrome P450 (CYP2B6) using HepaRG (AID 2283481). The method, boiled down: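 Read-out is CYP2B6 mRNA by TaqMan qRT-PCR, normalized to three housekeeping genes and fitted bidirectionally against 0.5% DMSO baseline. Human HepaRG cells received test chemicals for 48 h, top concentration 100 uM, half-log dilutions.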

Read-out in test [8]: Cytochrome P450 2C19 (Homo sapiens) (UniProt P33261)
The test is described as follows: LTEA_HepaRG_CYP2C19: Life Technologies and Expression Analysis (LTEA) Assay for CYP2C19 using HepaRG (AID 2283482). In a few lines:
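HepaRG, 48 h chemical exposure, 8-pt half-log series from 100 uM in 0.5% DMSO, duplicates. Readout: CYP2C19 mRNA by TaqMan qRT-PCR, housekeeping-normalized. Bidirectional fit vs DMSO baseline; phenobarbital 1mM as induction control.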

Read-out in the next test: CYP2C8 (gene 1558)
The test is described as follows: LTEA_HepaRG_CYP2C8: Life Technologies and Expression Analysis (LTEA) Assay for CYP2C8 using HepaRG (AID 2283483). The method, boiled down:
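This is a transcriptional endpoint in HepaRG cultures: 48 h exposure, highest concentration 100 uM. CYP2C8 mRNA is quantified by TaqMan qRT-PCR.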

Read-out in a further test: CYP2C9 (gene 1559)
The test is described as follows: LTEA_HepaRG_CYP2C9: Life Technologies and Expression Analysis (LTEA) Assay for CYP2C9 using HepaRG (AID 2283484). In a few lines: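 Eight-point concentration-response (highest 100 uM, half-log dilutions) in HepaRG cells for 48 h; CYP2C9 expression by qRT-PCR normalized to ACTB, GAPDH, POLR2A. Bidirectional fit, DMSO baseline.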

Read-out in the next test: CYP2E1 (gene 1571)
The test is described as follows: LTEA_HepaRG_CYP2E1: Life Technologies and Expression Analysis (LTEA) Assay for CYP2E1 using HepaRG (AID 2283485). The method, boiled down:
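CYP2E1 transcript measured by Fluidigm qRT-PCR against three housekeeping genes in human HepaRG cells treated 48 h (top 100 uM, half-log steps, 0.5% DMSO vehicle). Gain or loss fitted relative to DMSO baseline.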

Read-out in another test: CYP4A11 (gene 1579)
Put plainly: LTEA_HepaRG_CYP4A11: Life Technologies and Expression Analysis (LTEA) Assay for CYP4A11 using HepaRG (AID 2283486). The method, boiled down: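 CYP4A11 transcript levels were quantified by TaqMan qRT-PCR after HepaRG human liver cells were treated for 48 hours with test chemicals (top 100 uM, half-log dilutions, 0.5% DMSO). Gain or loss of signal was fitted relative to DMSO.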

Read-out in test [9]: DNA damage-inducible transcript 3 (DDIT3), DDIT3 (gene 1649)
The test is described as follows: LTEA_HepaRG_DDIT3: Life Technologies and Expression Analysis (LTEA) Assay for DNA damage-inducible transcript 3 (DDIT3) using HepaRG (AID 2283488). In a few lines: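 DDIT3 transcript was quantified by qRT-PCR with ACTB/GAPDH/POLR2A normalization after 48 h chemical treatment of differentiated HepaRG cells in 0.5% DMSO. Dosing was eight-point, half-log, top 100 uM, duplicate wells. Curves fitted bidirectionally versus DMSO.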

Read-out in test [10]: Pro-epidermal growth factor (Homo sapiens) (UniProt P01133)
Put plainly: LTEA_HepaRG_EGF: Life Technologies and Expression Analysis (LTEA) Assay for Epidermal growth factor (EGF) using HepaRG (AID 2283489). In a few lines: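 qRT-PCR readout of EGF transcript after 48 h chemical exposure of HepaRG cells; eight concentrations from 100 uM down in half-log steps, duplicate wells, 0.5% DMSO vehicle. Bidirectional curve fitting against DMSO baseline.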

Read-out in test [11]: Early growth response protein 1 (EGR1) transcription factor, EGR1 (gene 1958)
Put plainly: LTEA_HepaRG_EGR1: Life Technologies and Expression Analysis (LTEA) Assay for Early growth response protein 1 (EGR1) transcription factor using HepaRG (AID 2283490). In a few lines:
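EGR1 expression change in human HepaRG after 48 h chemical exposure, assessed by housekeeping-normalized qRT-PCR; concentration-response up to 100 uM, fitted in both directions against DMSO controls.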

Read-out in test [12]: Ezrin (EZR), EZR (gene 7430)
Put plainly: LTEA_HepaRG_EZR: Life Technologies and Expression Analysis (LTEA) Assay for Ezrin (EZR) using HepaRG (AID 2283491). In a few lines: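 Differentiated human HepaRG cells, 48 h after plating, were exposed in serum-free induction medium for 48 hours to eight half-log concentrations up to 100 uM in 0.5% DMSO. EZR mRNA was measured by TaqMan qRT-PCR, normalized to ACTB, GAPDH and POLR2A, and fitted bidirectionally against DMSO.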

Read-out in test [13]: Cytochrome P450 3A7 (Homo sapiens) (UniProt P24462)
Put plainly: LTEA_HepaRG_CYP3A7: Life Technologies and Expression Analysis (LTEA) Assay for CYP3A7 using HepaRG (AID 2283492). In a few lines: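 CYP3A7 transcript levels were read by TaqMan qRT-PCR on Fluidigm arrays after 48 h chemical exposure of human HepaRG cells, with housekeeping-gene normalisation. Eight half-log concentrations up to 100 uM in 0.5% DMSO were tested in duplicate.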

Read-out in test [14]: Cytochrome P450 3A4 (Homo sapiens) (UniProt P08684)
Put plainly: LTEA_HepaRG_CYP3A4: Life Technologies and Expression Analysis (LTEA) Assay for CYP3A4 using HepaRG (AID 2283487). The method, boiled down:
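Differentiated HepaRG cells in serum-free induction medium exposed in duplicate for 48 h to 8 half-log concentrations up to 100 uM in 0.5% DMSO. CYP3A4 mRNA measured by qRT-PCR normalized to ACTB, GAPDH and POLR2A; bidirectional fit versus DMSO.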

One may read the AC50 as the midpoint of the concentration-response curve, whichever way the signal moves.

Active and inactive are the calls of the source. How the source made its calls: active means hit-call score of the fitted dose curve at least 0.9, where 1 is the maximum; inactive means score below 0.9.

Sequence of Caspase-3 (Homo sapiens) (P42574 whole entry, looked up): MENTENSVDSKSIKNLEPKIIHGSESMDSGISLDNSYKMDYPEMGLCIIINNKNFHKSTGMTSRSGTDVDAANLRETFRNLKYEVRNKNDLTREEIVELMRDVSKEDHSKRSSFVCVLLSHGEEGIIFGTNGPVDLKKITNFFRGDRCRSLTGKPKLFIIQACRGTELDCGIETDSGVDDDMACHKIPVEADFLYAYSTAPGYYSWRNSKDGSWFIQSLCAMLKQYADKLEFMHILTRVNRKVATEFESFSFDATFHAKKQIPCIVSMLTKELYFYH
Sequence of Cytochrome P450 2C19 (Homo sapiens) (P33261 whole entry, looked up): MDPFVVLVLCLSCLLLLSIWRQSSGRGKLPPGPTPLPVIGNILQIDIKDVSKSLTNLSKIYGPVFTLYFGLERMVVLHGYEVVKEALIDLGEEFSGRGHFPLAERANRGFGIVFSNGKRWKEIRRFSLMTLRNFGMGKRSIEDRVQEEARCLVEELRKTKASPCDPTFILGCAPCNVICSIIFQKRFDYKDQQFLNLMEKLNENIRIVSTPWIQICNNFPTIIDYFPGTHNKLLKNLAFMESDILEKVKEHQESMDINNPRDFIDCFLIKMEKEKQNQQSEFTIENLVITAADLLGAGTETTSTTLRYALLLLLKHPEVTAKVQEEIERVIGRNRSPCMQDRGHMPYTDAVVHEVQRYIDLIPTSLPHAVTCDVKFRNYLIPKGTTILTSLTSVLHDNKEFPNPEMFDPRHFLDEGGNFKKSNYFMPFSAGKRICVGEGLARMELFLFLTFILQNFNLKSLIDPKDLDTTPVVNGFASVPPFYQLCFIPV
Sequence of Apoptosis regulator Bcl-2 (Homo sapiens) (P10415 whole entry, looked up): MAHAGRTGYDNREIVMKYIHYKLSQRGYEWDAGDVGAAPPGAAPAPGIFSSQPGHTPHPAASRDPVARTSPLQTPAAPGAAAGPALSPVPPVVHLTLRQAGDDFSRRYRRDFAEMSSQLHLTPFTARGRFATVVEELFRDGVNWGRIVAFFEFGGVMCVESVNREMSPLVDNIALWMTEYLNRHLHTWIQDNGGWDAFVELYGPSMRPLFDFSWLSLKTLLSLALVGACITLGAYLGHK
Sequence of Cytochrome P450 3A7 (Homo sapiens) (P24462 whole entry, looked up): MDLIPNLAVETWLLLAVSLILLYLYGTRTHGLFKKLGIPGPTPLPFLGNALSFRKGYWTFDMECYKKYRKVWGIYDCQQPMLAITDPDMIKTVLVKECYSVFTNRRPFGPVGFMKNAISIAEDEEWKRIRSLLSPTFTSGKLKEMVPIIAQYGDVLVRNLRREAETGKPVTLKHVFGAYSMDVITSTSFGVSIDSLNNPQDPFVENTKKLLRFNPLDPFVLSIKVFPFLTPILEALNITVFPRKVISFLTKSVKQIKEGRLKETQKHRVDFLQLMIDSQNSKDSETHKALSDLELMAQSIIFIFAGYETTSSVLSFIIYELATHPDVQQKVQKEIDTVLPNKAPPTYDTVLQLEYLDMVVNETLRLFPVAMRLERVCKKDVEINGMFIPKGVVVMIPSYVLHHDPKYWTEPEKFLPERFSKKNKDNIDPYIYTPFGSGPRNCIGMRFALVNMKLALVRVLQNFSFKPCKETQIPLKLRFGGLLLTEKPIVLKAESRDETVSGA
Sequence of Cytochrome P450 3A4 (Homo sapiens) (P08684 whole entry, looked up): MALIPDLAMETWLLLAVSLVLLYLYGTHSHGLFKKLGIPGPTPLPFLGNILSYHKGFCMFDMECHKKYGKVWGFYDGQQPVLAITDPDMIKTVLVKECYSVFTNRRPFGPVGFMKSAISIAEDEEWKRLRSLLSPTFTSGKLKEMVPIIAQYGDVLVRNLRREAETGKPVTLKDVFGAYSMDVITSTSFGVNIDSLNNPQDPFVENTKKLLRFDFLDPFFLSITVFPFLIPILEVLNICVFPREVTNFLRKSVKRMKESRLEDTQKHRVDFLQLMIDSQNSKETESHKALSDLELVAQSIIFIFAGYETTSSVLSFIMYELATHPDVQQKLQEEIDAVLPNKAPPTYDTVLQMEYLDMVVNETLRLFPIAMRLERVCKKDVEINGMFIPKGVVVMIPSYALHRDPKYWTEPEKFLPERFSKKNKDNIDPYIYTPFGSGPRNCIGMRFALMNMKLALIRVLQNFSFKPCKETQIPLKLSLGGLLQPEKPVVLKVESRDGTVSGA

Consider `ClC1=C(Cl)C2(Cl)C3C(Cl)C=CC3C1(Cl)C2(Cl)Cl` (stereo not drawn), for which the compound was called inactive (with BCL2L11 (gene 10018); in test [1]; in [2]; in test [3]; with Caspase-3 (Homo sapiens); in [4]). Also, the call (in test [5]; in test [6]; in the test with CYP2C8 (gene 1558); with CYP2C9 (gene 1559); in [9]; in [10]) was inactive. Moreover, the call in test [11], in test [12] and in test [13] was inactive. Moreover, the concentration at half-maximal activity (AC50) in test [7] was 0.67 µM (active); in test [8], 2.22 µM (active); in the test with CYP2E1 (gene 1571), 7.54 µM (active); with CYP4A11 (gene 1579), 16.1 µM (active).
Turning to `Clc1ccc(C(c2ccc(Cl)cc2)C(Cl)(Cl)Cl)cc1`, the call (in the test with BCL2L11 (gene 10018); in [3]; with Caspase-3 (Homo sapiens); in test [4]; in [5]; in [6]) was inactive. Also, the result in test [10] and in [11] was inactive. Besides, the AC50 in [1] is 50 µM (active); in test [2], 50 µM (active); in test [7], 1.14 µM (active); in test [8], 2.78 µM (active); in the test with CYP2C9 (gene 1559) it was 0.549 µM (active); in the test with CYP2E1 (gene 1571), 50 µM (active). Moreover, the concentration at half-maximal activity (AC50) (with CYP4A11 (gene 1579); in test [9]; in test [12]) was 50 µM (active) throughout.
Regarding `CCOc1cccc(C2(N3CCN(c4ccccc4)CC3)CCC(C)CC2)c1` (stereo not drawn), the compound was classed as inactive (with BCL2L11 (gene 10018); in test [1]; in [2]; in test [3]; in the test with Caspase-3 (Homo sapiens); in [4]). Moreover, the outcome (in [6]; in test [8]; with CYP2C9 (gene 1559); with CYP2E1 (gene 1571); with CYP4A11 (gene 1579); in [14]) was inactive. Also, the compound was called inactive in test [9], in test [10], in test [11], in test [12] and in test [13]. Besides, the AC50 in [5] is 16.6 µM (active); in test [7] it was 30.8 µM (active).
Regarding `[As]#[In]`, the outcome (in the test with BCL2L11 (gene 10018); in test [1]; in test [2]; in test [3]; in the test with Caspase-3 (Homo sapiens); in test [4]) was inactive. Further, the compound was called inactive (in test [5]; in test [6]; in test [8]; in the test with CYP2C8 (gene 1558); in the test with CYP2C9 (gene 1559); with CYP4A11 (gene 1579)). Further, the call in test [9], in test [10], in test [11], in test [12] and in test [13] was inactive. In [7], the AC50 is 39 µM (active).

The record behind these values is PubChem BioAssay (EPA / NIEHS).
